# Data published in PubChem BioAssay (Tox21).
# “And” between values parts separate entries of the source, which are not always exact repeats. Identical values can stand only once. Results filed as inconclusive are left out. Where a call stands in place of a potency, no number is given. A structure can be active in one record and inactive in another. The source made the active and inactive calls. Unless noted, the call rests on the fitted dose curve; in most records, active means well fitted curve in the direction sought with a large enough effect in the repeat runs; inconclusive means weak or mixed curves; inactive means no such curve, though single readings can be large; an effect the other way counts as inactive or inconclusive.
# Columns and labels:
# [1] = qHTS assay to identify small molecule antagonists of the thyroid receptor (TR) signaling pathway - cell viability counter screen (AID 743064); further: nearly all actives have a fitted effect of over 50% in size; further: potency means the concentration at half of the fitted maximal effect
# Method in brief: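 CellTiter-Fluor readout, 30 min at 37 °C/5% CO2, following 23.5 h incubation of GH3.TRE-Luc cells with test compound and 1 nM T3 (final).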
# [2] = qHTS assay to identify small molecule antagonists of the thyroid receptor (TR) signaling pathway (AID 743065); further: nearly all actives have a fitted effect of over 55% in size; further: potency means the concentration at half of the fitted maximal effect
# Method in brief: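 GH3.TRE-Luc rat pituitary cells carrying two TR response elements driving luciferase were plated for 4 h, given compound plus 1 nM T3 (final), and incubated 23.5 h at 37 C. ONE-Glo luminescence measured reporter inhibition; CellTiter-Fluor fluorescence tracked cytotoxicity.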
# [3] = test system: thyroid hormone receptor (rat, GH3 cells); experiment: qHTS assay to identify small molecule agonists of the thyroid receptor (TR) signaling pathway (AID 743066; calls by dose curve; further: potency means the concentration at half of the fitted maximal effect)
# [4] = qHTS assay to identify small molecule antagonists of the estrogen receptor alpha (ER-alpha) signaling pathway - cell viability counter screen (AID 743074; calls by dose curve;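 further: HEK293 cells carrying ER-alpha-UAS-bla reporter stimulated with 17beta-estradiol; nearly all actives have a fitted effect of over 45% in size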)
# [5] = qHTS assay to identify small molecule antagonists of the estrogen receptor alpha (ER-alpha) signaling pathway using the BG1 cell line - cell viability counter screen (AID 743081);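 further: compound given together with 17beta-estradiol as the ER stimulus; nearly all actives have a fitted effect of over 45% in size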
# [6] = molecular target: Aromatase (Homo sapiens) (UniProt P11511); experiment: qHTS assay to identify aromatase inhibitors (AID 743083); further: nearly all actives have a fitted effect of over 55% in size
# [7] = molecular target: Estrogen receptor (Homo sapiens) (UniProt P03372); experiment: qHTS assay to identify small molecule antagonists of the estrogen receptor alpha (ER-alpha) signaling pathway (AID 743069; active means well fitted curve in the direction sought with a large enough effect in the signal ratio in the repeat runs, not every such curve was filed as active; the % refers to the signal ratio)
# Method in brief: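 Estradiol-stimulated ER-alpha-UAS-bla HEK293 cells, 18 hr compound exposure at 37C. LiveBLAzer B/G substrate, 2 hr RT, fluorescence read.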
# [8] = molecular target: Estrogen receptor (Homo sapiens) (UniProt P03372); experiment: qHTS assay to identify small molecule agonists of the estrogen receptor alpha (ER-alpha) signaling pathway (AID 743075; calls by dose curve;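 further: HEK293 GripTite cells with ER-alpha and UAS-driven beta-lactamase reporter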; further: potency means the concentration at half of the fitted maximal effect)
# [9] = molecular target: Estrogen receptor (Homo sapiens) (UniProt P03372); experiment: qHTS assay to identify small molecule agonists of the estrogen receptor alpha (ER-alpha) signaling pathway using the BG1 cell line (AID 743079); conditions: BG1Luc4E2 cells, ERE-luciferase agonist, 22 h; activation: at 70.3 µM (top of the series) unless noted; further: nearly all actives have a fitted effect of over 20% in size; further: potency means the concentration at half of the fitted maximal effect
# [10] = qHTS assay to identify small molecule antagonists of the estrogen receptor alpha (ER-alpha) signaling pathway using the BG1 cell line (AID 743080; calls by dose curve;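 further: BG1 cells stimulated with 17beta-estradiol alongside compound; nearly all actives have a fitted effect of over 25% in size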)
# Method in brief: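 Quantitative HTS on the Tox21 10K library: BG1 cells with endogenous ER-alpha and ERE-luciferase reporter, 17beta-estradiol stimulation, 21.5 h compound exposure, luminescence endpoint with parallel fluorescence cytotoxicity counter-read.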
# Sequence of Estrogen receptor (Homo sapiens) (P03372 whole entry, looked up): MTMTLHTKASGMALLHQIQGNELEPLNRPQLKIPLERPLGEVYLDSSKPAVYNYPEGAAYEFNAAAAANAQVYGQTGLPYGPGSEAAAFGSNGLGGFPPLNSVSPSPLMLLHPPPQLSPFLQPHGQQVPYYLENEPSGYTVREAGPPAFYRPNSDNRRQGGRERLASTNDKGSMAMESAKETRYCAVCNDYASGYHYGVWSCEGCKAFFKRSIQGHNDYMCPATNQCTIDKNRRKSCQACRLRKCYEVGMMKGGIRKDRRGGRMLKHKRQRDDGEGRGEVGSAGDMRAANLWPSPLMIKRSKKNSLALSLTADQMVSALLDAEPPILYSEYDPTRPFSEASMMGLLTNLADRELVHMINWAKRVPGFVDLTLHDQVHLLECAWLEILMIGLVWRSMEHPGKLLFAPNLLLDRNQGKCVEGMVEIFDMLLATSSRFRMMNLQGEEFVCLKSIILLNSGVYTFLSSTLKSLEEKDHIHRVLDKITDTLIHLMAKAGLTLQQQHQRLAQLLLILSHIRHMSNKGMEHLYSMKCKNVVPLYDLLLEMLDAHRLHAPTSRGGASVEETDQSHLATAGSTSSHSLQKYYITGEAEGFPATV
# Sequence of Aromatase (Homo sapiens) (P11511 whole entry, looked up): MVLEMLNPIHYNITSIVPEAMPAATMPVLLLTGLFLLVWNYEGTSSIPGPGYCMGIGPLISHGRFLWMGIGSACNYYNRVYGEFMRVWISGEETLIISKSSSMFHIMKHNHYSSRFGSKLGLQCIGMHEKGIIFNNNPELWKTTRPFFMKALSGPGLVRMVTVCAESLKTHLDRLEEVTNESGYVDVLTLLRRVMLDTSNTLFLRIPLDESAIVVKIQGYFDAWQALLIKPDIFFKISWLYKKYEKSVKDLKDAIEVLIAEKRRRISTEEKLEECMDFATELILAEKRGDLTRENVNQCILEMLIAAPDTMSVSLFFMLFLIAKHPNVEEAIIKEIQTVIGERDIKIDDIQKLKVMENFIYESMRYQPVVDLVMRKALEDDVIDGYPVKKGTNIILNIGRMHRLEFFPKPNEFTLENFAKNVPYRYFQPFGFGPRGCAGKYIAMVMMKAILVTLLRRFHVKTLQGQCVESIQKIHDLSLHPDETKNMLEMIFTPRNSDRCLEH
SMILES,Potency [1],Potency [2],Potency [3],Potency [4],Potency [5],Potency [6],Potency [7],Potency [8],Potency [9],Potency [10]
O=C(NCC1CCCCN1)c1cc(OCC(F)(F)F)ccc1OCC(F)(F)F (configuration not stated),29.8 µM (active),53.5 µM (active),inactive,inactive,inactive,,,,,
C=C1C[C@]23C[C@@]1(O)CC[C@H]2[C@@]12C=C[C@H](O)[C@@](C)(C(=O)O1)[C@H]2[C@@H]3C(=O)O,inactive,inactive,inactive,inactive,inactive,inactive,,,,
C=CC(=O)NCOCCCC,inactive,inactive,inactive,inactive,inactive,inactive,inactive,inactive,inactive,inactive
CC/C(C)=N/O,inactive,inactive,inactive,inactive,inactive,,,,,
CS(=O)(=O)c1ccc(Cl)cc1,inactive,inactive,inactive,inactive,inactive,inactive,,,,
O=c1n(CCCN2CCN(c3cccc(Cl)c3)CC2)nc2ccccn12,inactive,inactive,inactive,inactive,inactive,inactive,,,,
OCc1ccc(Cl)cc1Cl,inactive,inactive,inactive,inactive,inactive,inactive,,,,
OCCOCCOCCOCCOCCO,inactive,inactive,inactive,inactive,inactive,inactive,,,,
O=C(O)Cc1c[nH]c2ccccc12,inactive,inactive,inactive,inactive,inactive,,,,,
CCCOC(=O)NCCCN(C)C,inactive,inactive,inactive,inactive,inactive,inactive,,,,
OC[C@H]1O[C@@H](Oc2ccc(O)cc2)[C@H](O)[C@@H](O)[C@@H]1O,inactive,inactive,inactive,inactive,inactive,inactive,inactive,inactive,inactive,inactive
COc1c2ccoc2cc2oc(=O)ccc12,inactive,inactive,inactive,inactive,inactive,inactive,,inactive,inactive,inactive
C=C(C)CC(C)(C)C,inactive,inactive,inactive,inactive,inactive,,,,,
O=C1C(N(CO)C(=O)NCO)N(CO)C(=O)N1CO (configuration not stated),inactive,inactive,inactive,inactive,inactive,inactive,inactive,inactive,inactive,inactive
CO[Si](CCCNCCN)(OC)OC,inactive,inactive,inactive,inactive,inactive,inactive,,,,
C=C(CC(=O)O)C(=O)O,inactive,inactive,inactive,inactive,inactive,inactive,,,,

SMILES,Potency [1],Potency [2],Potency [3],Potency [4],Potency [5],Potency [6],Potency [7],Potency [8],Potency [9],Potency [10]
CCn1cc(C(=O)O)c(=O)c2cc3c(cc21)OCO3,inactive,inactive,inactive,inactive,inactive,inactive,,,,
CC(COCC(C)OC(=O)c1ccccc1)OC(=O)c1ccccc1 (configuration not stated),inactive,inactive,inactive,inactive,inactive,inactive,,,,
CC(C)(C)NC[C@H](O)COc1nsnc1N1CCOCC1,inactive,inactive,inactive,inactive,inactive,,,,,
COC(=O)/C=C\C(=O)OC,inactive,inactive,inactive,inactive,inactive,,,,,
COc1ccc(N)c(OC)c1,inactive,inactive,inactive,inactive,inactive,inactive,inactive,inactive,inactive,inactive
C[n+]1ccn(CCO)c1,inactive,inactive,inactive,inactive,inactive,inactive,,,,inactive
CCCCCCCCC(=O)O,inactive,inactive,inactive,inactive,inactive,inactive,inactive,inactive,inactive,inactive
CC(C)(CO)CO,inactive,inactive,inactive,inactive,inactive,inactive,inactive,inactive and 43.7 µM [activator] (active),inactive,inactive
NCCNCCNCCN,inactive,inactive,inactive,inactive,inactive,,,,,
CCCCCC(C)=O,inactive,inactive,inactive,inactive,inactive,inactive,,,,
O=[N+]([O-])c1cc(C(F)(F)F)ccc1Cl,inactive,inactive,inactive,inactive,inactive,inactive,,,,
Cc1cccc(C)c1[N+](=O)[O-],inactive,inactive,inactive and 61.1 µM (active),inactive,inactive,inactive,,,,
CCCCCCCCCCCCCC(=O)O,inactive,inactive,inactive,,inactive,inactive,inactive,inactive,inactive,inactive
CN1Cc2c(N)cccc2C(c2ccccc2)C1 (configuration not stated),inactive,inactive,inactive,inactive,inactive,,,,,
CCOC(=O)c1ccc(O)cc1,inactive,inactive,inactive,inactive,inactive,inactive,inactive,inactive,23.7 µM (active) and 30.6 µM (active),
